From PubChem BioAssay (NCI) come the findings set out here.

SMILES strings stand for the structures. About 83,000 compounds went through this panel and 20% of them were active in at least one assay; those are over-represented in the sample as a whole.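 Percent growth is the endpoint: 0 to 100 indicates growth inhibition (40 means 60% inhibition), 0 means no net growth, and negative values indicate cell death.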 Unmarked numbers belong to inactive results. Active and inactive are the calls of the source. Rule for the calls: active = growth percent below 10; inactive = the rest.

Some test systems named below: T-47D breast; BT-549 breast; MDA-MB-435 melanoma; SW-620 colon; MCF7 breast; HCT-116 colon; HCC-2998 colon; KM12 colon.
Holding throughout (assay): NCI-60 one-dose screen, 48 h (100 = growth as untreated, 0 = no growth, -100 = all killed)
Common to all, as to conditions: 10 µM unless noted

As to `CCOC(=O)C(C)(C#N)C1C=CCCC1` (stereo not drawn), the growth in the assay on T-47D breast was 84.5%; in the assay with BT-549 breast it was 111%; in the assay on MDA-MB-435 melanoma, 100%; with SW-620 colon it was 91.2%; in the assay on MCF7 breast, 92.7%; in the assay with HCT-116 colon, 93.2%. The figures for the growth in the assay on HCC-2998 colon and with KM12 colon were 43.5% and 90.5%, respectively.
Turning to `Cc1cc2nc3[nH]c4ccccc4c3nc2cc1C`, the growth in the assay with T-47D breast was 58.9%; in the assay on BT-549 breast it was 92.4%; in the assay on MDA-MB-435 melanoma, 120%; with SW-620 colon, 73.3%; with MCF7 breast, 48.2%; in the assay on HCT-116 colon it was 46.1%. Also, the growth in the assay with HCC-2998 colon is 98.4%; in the assay with KM12 colon it was 77.9%.
Regarding `COc1ccc(-c2cc(NC(=O)Nc3ccc4ncsc4c3)no2)cc1`, the growth was 86.6% in the assay with T-47D breast; 106% with BT-549 breast; 105% with MDA-MB-435 melanoma; 105% in the assay on SW-620 colon; 84.6% in the assay with MCF7 breast; 102% in the assay on HCT-116 colon. Besides, the growth in the assay on HCC-2998 colon is 103%; with KM12 colon it was 100%.
`CC[N+](CC)=c1sc2c(s1)C(c1ccc(Cl)cc1)Oc1ccc(Cl)cc1-2` (stereo not drawn): the growth with T-47D breast was -2.38% (active); in the assay with BT-549 breast, 4.07% (active); in the assay with MDA-MB-435 melanoma it was 2.5% (active); with SW-620 colon, 2.29% (active); with MCF7 breast it was 4.58% (active); with HCT-116 colon it was 6.48% (active). The growth with HCC-2998 colon was -15.1% (active); with KM12 colon, -28.8% (active).
`COc1ccc(-n2nc(C)c3c(Nc4ccc(NC(=O)Nc5c(Cl)cccc5Cl)cc4)ncnc32)cc1`: the growth is 40% in the assay on T-47D breast; 57.9% with BT-549 breast; 49.1% with MDA-MB-435 melanoma; 48.6% in the assay on SW-620 colon; 58.5% in the assay with MCF7 breast; 25% in the assay on HCT-116 colon. Besides, the growth was 51% in the assay with HCC-2998 colon and 18% with KM12 colon.
Turning to `Clc1ccc2nc3nc4ccc[nH]c4cc3c2c1`, the growth with T-47D breast was 22%; in the assay with BT-549 breast it was 97.7%; with MDA-MB-435 melanoma, 103%; in the assay on SW-620 colon, 102%; in the assay with MCF7 breast, 6.54% (active); with HCT-116 colon, 96.9%. Besides, the growth in the assay with HCC-2998 colon was 70.6%; in the assay with KM12 colon, 63%.
As to `O=C1c2cc3c(cc2-c2c1c1cc(F)c(F)cc1c(=O)n2CCCn1ccnc1)OCO3`, the growth with T-47D breast is 4.88% (active); in the assay with BT-549 breast, 12.5%; with MDA-MB-435 melanoma, 8.57% (active); with SW-620 colon it was 8.92% (active); with MCF7 breast it was -1.22% (active); in the assay with HCT-116 colon it was -12.8% (active). Also, the growth was 13.5% in the assay on HCC-2998 colon and 3.55% (active) with KM12 colon.
In the case of `Cn1cc(-c2nonc2-c2cn(C)c3ccc(F)cc23)c2cc(F)ccc21`, the growth in the assay on T-47D breast is 64.7%; in the assay with BT-549 breast, 68.6%; with MDA-MB-435 melanoma, -4.48% (active); in the assay with SW-620 colon, 22.2%; in the assay on MCF7 breast, 27.9%; in the assay on HCT-116 colon, 28.2%. Moreover, the growth was 73% with HCC-2998 colon and 33% in the assay with KM12 colon.
For the compound `C=CC(=O)Nc1cccc(-c2nc(SC)nc(NCCN3CCOCC3)c2C#N)c1`, the growth was 93% with T-47D breast; 87.7% with BT-549 breast; 87.1% with MDA-MB-435 melanoma; 108% with SW-620 colon; 72.6% in the assay with MCF7 breast; 95.3% in the assay on HCT-116 colon. The results for the growth with HCC-2998 colon and in the assay on KM12 colon were 115% and 102%, respectively.
With `Oc1ccccc1-c1nnc(CNc2ccc(Cl)cc2)o1`, the growth in the assay with T-47D breast was 30.9%; in the assay with BT-549 breast, 41.1%; in the assay with MDA-MB-435 melanoma, 33.8%; in the assay with SW-620 colon it was 29.4%; in the assay on MCF7 breast it was 14.2%; with HCT-116 colon, 42%. Also, the growth in the assay with HCC-2998 colon is 37.5%; in the assay on KM12 colon it was 18.9%.
On to `CN(C)CCN1C(=O)c2cccc3c(N)ccc(c23)C1=O`, for which the growth was -2.59% (active) in the assay with T-47D breast; 89.9% in the assay with BT-549 breast; 39.6% in the assay on MDA-MB-435 melanoma; 26.6% in the assay on SW-620 colon; -11.3% (active) in the assay on MCF7 breast; 15.9% with HCT-116 colon. Moreover, the growth was 48.1% in the assay on HCC-2998 colon and 28.1% with KM12 colon.
Turning to `CC(C)(C)c1cc(/C=N\NC(=O)/C=C/C=C/c2ccc3c(c2)OCO3)c(O)c(C(C)(C)C)c1`, the growth in the assay on T-47D breast was 35%; in the assay on BT-549 breast, 92.9%; in the assay on MDA-MB-435 melanoma it was 86.4%; in the assay with SW-620 colon, 74.6%; with MCF7 breast, 61.3%; with HCT-116 colon, 87.7%. Moreover, the growth in the assay with HCC-2998 colon is 89.2%; in the assay with KM12 colon, 75.1%.
Consider `O=C1OCC2=C1C(c1ccncc1)c1cc3c(cc1N2CCO)OCO3` (stereo not drawn), for which the growth is 91.1% in the assay with T-47D breast; 112% in the assay on BT-549 breast; 96.7% with MDA-MB-435 melanoma; 93.4% with SW-620 colon; 96.3% in the assay with MCF7 breast; 107% in the assay with HCT-116 colon. The growth in the assay with HCC-2998 colon was 103%; with KM12 colon, 97.8%.
On to `Cn1cc(-c2nonc2-c2cn(C)c3ccc(F)cc23)c2ccccc21`, for which the growth with T-47D breast was 37.3%; in the assay with BT-549 breast it was 56.1%; with MDA-MB-435 melanoma, -26% (active); in the assay with SW-620 colon it was 22%; in the assay on MCF7 breast, 21.3%; with HCT-116 colon, 11.6%. Also, the figures for the growth in the assay on HCC-2998 colon and in the assay on KM12 colon were 25.9% and 14.7%, respectively.
Consider `CCOc1cc2ncc(C#N)c(Nc3ccc(OCc4cccc(F)c4)c(Cl)c3)c2cc1NC(=O)CC1CCSS1` (stereo not drawn), for which the growth in the assay on T-47D breast was -0.0513% (active); in the assay with BT-549 breast, 44.6%; with MDA-MB-435 melanoma, -26.4% (active); with SW-620 colon, 90.4%; with MCF7 breast it was 2.9% (active); in the assay with HCT-116 colon, -24.7% (active). The growth was -25.1% (active) in the assay with HCC-2998 colon and -67.6% (active) in the assay on KM12 colon.
Consider `Clc1ccc2c(NCCCCNc3nc(N4CCCCC4)nc4ccccc34)ccnc2c1`, for which the growth with T-47D breast is -46.7% (active); in the assay on BT-549 breast, 37%; in the assay on MDA-MB-435 melanoma, -81.9% (active); with SW-620 colon, -1.17% (active); in the assay on MCF7 breast it was 15.8%; with HCT-116 colon, -17.7% (active). Moreover, the growth in the assay on HCC-2998 colon is -16.5% (active); with KM12 colon it was 19.6%.
